Source: PMC5540273 (PLoS ONE, 2017)

Legend:
Details in all cases: concentration: 1 μM, replicates: in singlicate; n = 1
HUNK = test system: HUNK
ICK = test system: ICK
IGF1R = test system: IGF1R
IKK-alpha = test system: T1, IKK-alpha
T1 construct: gene CHUK

IKK-beta = test system: T2, IKK-beta
T2 construct: gene IKBKB

IKK-epsilon = test system: T3, IKK-epsilon
T3 construct: gene IKBKE

INSRR = test system: INSRR
INSR = test system: INSR
IRAK1 = test system: IRAK1
IRAK3 = test system: IRAK3
IRAK4 = test system: IRAK4
ITK = test system: ITK
[1] = test system: JAK1(JH1domain-catalytic)
[2] = test system: JAK1(JH2domain-pseudokinase)
[3] = test system: JAK2(JH1domain-catalytic)
[4] = test system: JAK3(JH1domain-catalytic)
JNK1 = test system: T4, JNK1
T4 construct: gene MAPK8

JNK2 = test system: T5, JNK2
T5 construct: gene MAPK9

JNK3 = test system: T6, JNK3
T6 construct: gene MAPK10

KIT-autoinhibited = test system: KIT-autoinhibited
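Note: KINOMEscan kinase panel screen.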

| SMILES | %Inh (HUNK) [%] | %Inh (ICK) [%] | %Inh (IGF1R) [%] | %Inh (IKK-alpha) [%] | %Inh (IKK-beta) [%] | %Inh (IKK-epsilon) [%] | %Inh (INSRR) [%] | %Inh (INSR) [%] | %Inh (IRAK1) [%] | %Inh (IRAK3) [%] | %Inh (IRAK4) [%] | %Inh (ITK) [%] | %Inh [1] [%] | %Inh [2] [%] | %Inh [3] [%] | %Inh [4] [%] | %Inh (JNK1) [%] | %Inh (JNK2) [%] | %Inh (JNK3) [%] | %Inh (KIT-autoinhibited) [%] |
| --- | --- | --- | --- | --- | --- | --- | --- | --- | --- | --- | --- | --- | --- | --- | --- | --- | --- | --- | --- | --- |
| O=C(Nc1ccccc1)Nc1cccc(Oc2ccc3nccn3n2)c1 | 18 | 0 | 0 | 7 | 0 | 0 | 0 | 0 | 9 | 1 | 0 | 2 | 16 | 5 | 7 | 0 | 0 | 0 | 0 | 39 |
| Fc1cccc(COc2nnc(-c3ccc4c(c3)CCO4)o2)c1 | 7 | 0 | 2 | 21 | 7 | 0 | 0 | 0 | 44 | 0 | 5 | 23 | 0 | 10 | 0 | 5 | 6 | 0 | 0 | 0 |
| Cl.NC(=O)c1cccc(Nc2nccc(Nc3ccc(Oc4cccc(Cl)c4)c(Cl)c3)n2)c1 [GW659008] | 0 | 85 | 14 | 3 | 5 | 0 | 12 | 6 | 0 | 50 | 0 | 0 | 15 | 0 | 84 | 0 | 22 | 20 | 10 | 0 |
| Cl.c1ccc(-c2n[nH]cc2-c2ccnc(-c3ccc(CN4CCOCC4)cc3)c2)nc1 [GW776245] | 2 | 0 | 0 | 0 | 0 | 0 | 0 | 0 | 0 | 0 | 0 | 0 | 0 | 2 | 0 | 0 | 31 | 17 | 20 | 0 |
| Cn1ccc2ncnc(Oc3ccc(NC(=O)Nc4ccccc4)cc3)c21 | 0 | 0 | 0 | 5 | 0 | 17 | 0 | 14 | 7 | 0 | 17 | 0 | 0 | 39 | 2 | 21 | 22 | 0 | 0 | 57 |
| COc1ccc2nc(-c3cccc(C)n3)nc(Nc3ccncc3)c2c1 [GSK204919] | 9 | 0 | 0 | 0 | 22 | 3 | 0 | 0 | 4 | 0 | 0 | 13 | 0 | 80 | 10 | 0 | 0 | 60 | 36 | 0 |
| O=C(Nc1n[nH]c2cc(-c3cccc(F)c3F)ccc12)C1CC1 [SB-733894] | 0 | 22 | 0 | 0 | 5 | 11 | 0 | 41 | 0 | 10 | 0 | 0 | 0 | 67 | 27 | 18 | 32 | 0 | 1 | 6 |
| Clc1cc(Cl)cc(Nc2ccnc(Nc3cc(Cl)cc(Cl)c3)n2)c1 [GSK175726] | 0 | 7 | 16 | 0 | 10 | 39 | 0 | 13 | 15 | 2 | 0 | 4 | 12 | 0 | 22 | 0 | 2 | 0 | 0 | 3 |
| O=C(Nc1n[nH]c2nc(-c3nccs3)c(Br)cc12)C1CC1 [SB-742251] | 0 | 61 | 0 | 54 | 49 | 1 | 0 | 2 | 64 | 4 | 43 | 13 | 1 | 21 | 36 | 0 | 41 | 16 | 16 | 0 |
| O=C(Nc1ccc2c(c1)OCO2)NC1CCN(c2ccnc(Nc3ccc(F)cc3)n2)C1 (stereo not drawn) [GSK1379724] | 12 | 19 | 0 | 25 | 16 | 0 | 0 | 0 | 36 | 0 | 21 | 8 | 18 | 0 | 13 | 0 | 33 | 23 | 24 | 0 |
| COC(=O)c1c(-c2ccccc2)c2cc(C(=O)O)ccc2c(=O)n1Cc1ccccc1 | 43 | 0 | 4 | 0 | 0 | 0 | 7 | 0 | 18 | 0 | 22 | 5 | 2 | 0 | 0 | 0 | 0 | 0 | 0 | 0 |
| COc1cccc(-c2cc(-c3c[nH]nc3-c3ccccn3)ccn2)c1 [GW680338] | 71 | 0 | 6 | 2 | 0 | 0 | 0 | 0 | 13 | 0 | 0 | 2 | 7 | 0 | 0 | 0 | 42 | 40 | 50 | 0 |
| Cc1ccc(-c2cc(-c3c[nH]nc3-c3ccccn3)ccn2)cc1 [GW684088] | 1 | 0 | 36 | 0 | 0 | 9 | 0 | 0 | 0 | 7 | 0 | 0 | 12 | 1 | 0 | 0 | 29 | 36 | 53 | 2 |
| Cn1ccc2ncnc(Oc3cccc(C(=O)Nc4ccccc4)c3)c21 | 0 | 8 | 2 | 22 | 15 | 7 | 0 | 16 | 0 | 0 | 8 | 0 | 7 | 27 | 12 | 0 | 16 | 0 | 0 | 0 |
| Nc1ncnc2[nH]c(-c3ccccc3)nc12 [AH5015] | 0 | 0 | 3 | 42 | 55 | 0 | 19 | 0 | 0 | 0 | 52 | 12 | 8 | 34 | 47 | 0 | 9 | 16 | 15 | 14 |
| Cn1ccc2ncnc(Oc3ccc(Nc4nc5ccccc5[nH]4)cc3)c21 | 0 | 0 | 0 | 0 | 0 | 0 | 17 | 0 | 0 | 0 | 0 | 3 | 8 | 0 | 0 | 0 | 0 | 0 | 0 | 0 |
| COc1ccc(Nc2nccc(NCCNC(=O)Nc3ccccc3F)n2)cc1 [GSK1379901] | 9 | 0 | 10 | 0 | 11 | 12 | 0 | 0 | 36 | 8 | 20 | 9 | 15 | 0 | 25 | 0 | 56 | 15 | 11 | 0 |

| SMILES | %Inh (HUNK) [%] | %Inh (ICK) [%] | %Inh (IGF1R) [%] | %Inh (IKK-alpha) [%] | %Inh (IKK-beta) [%] | %Inh (IKK-epsilon) [%] | %Inh (INSRR) [%] | %Inh (INSR) [%] | %Inh (IRAK1) [%] | %Inh (IRAK3) [%] | %Inh (IRAK4) [%] | %Inh (ITK) [%] | %Inh [1] [%] | %Inh [2] [%] | %Inh [3] [%] | %Inh [4] [%] | %Inh (JNK1) [%] | %Inh (JNK2) [%] | %Inh (JNK3) [%] | %Inh (KIT-autoinhibited) [%] |
| --- | --- | --- | --- | --- | --- | --- | --- | --- | --- | --- | --- | --- | --- | --- | --- | --- | --- | --- | --- | --- |
| Cc1cccc(-c2nc(-c3ccc(S(C)(=O)=O)cc3)sc2-c2ccnc(NCCc3ccccc3)c2)c1 | 0 | 0 | 15 | 0 | 8 | 0 | 3 | 7 | 17 | 0 | 9 | 0 | 2 | 4 | 8 | 0 | 0 | 0 | 0 | 0 |
| Cc1cccc(-c2nc(Nc3ccc4[nH]ncc4c3)c3ccccc3n2)n1 [GW857175] | 0 | 17 | 0 | 6 | 17 | 21 | 0 | 9 | 9 | 3 | 18 | 5 | 18 | 83 | 22 | 60 | 36 | 32 | 31 | 30 |
| CC1=C(C(=O)Nc2cc3cn[nH]c3cc2F)C(c2ccc(C(F)(F)F)cc2)CC(=O)N1 (stereo not drawn) [GSK429286] | 20 | 13 | 0 | 0 | 56 | 5 | 0 | 0 | 31 | 5 | 17 | 13 | 40 | 0 | 62 | 29 | 21 | 25 | 15 | 0 |
| CC(=O)Nc1nc2cnc(Nc3cc(NC(=O)c4cccc(CCC#N)c4)ccc3C)nc2s1 | 0 | 0 | 0 | 10 | 0 | 33 | 0 | 34 | 19 | 21 | 15 | 3 | 3 | 9 | 22 | 0 | 0 | 0 | 0 | 11 |
| COc1cc2ncn(-c3cc(OCC4CCCO4)c(C(N)=O)s3)c2cc1OC (stereo not drawn) [GSK204607] | 0 | 0 | 6 | 0 | 0 | 24 | 0 | 0 | 0 | 0 | 0 | 5 | 0 | 0 | 1 | 0 | 0 | 17 | 7 | 0 |
| C[C@@H]1CCCCN1c1cc(-c2ccc3c(N)n[nH]c3c2)nc(N)n1 [GSK2258759] | 0 | 11 | 4 | 0 | 7 | 43 | 0 | 6 | 4 | 0 | 0 | 0 | 8 | 0 | 0 | 0 | 0 | 10 | 0 | 0 |
| COc1cc2nccc(Nc3ccc(NC(=O)c4ccc(C)cc4)c(O)c3)c2cc1OC.Cl [GW440132] | 28 | 0 | 0 | 0 | 3 | 0 | 0 | 0 | 0 | 14 | 0 | 20 | 12 | 0 | 0 | 0 | 16 | 29 | 7 | 0 |
| CS(=O)(=O)c1ccc(-c2nc3n(c2-c2ccncc2)CCC3)cc1 [SKF-105942] | 27 | 100 | 0 | 0 | 0 | 0 | 0 | 16 | 1 | 0 | 23 | 7 | 6 | 0 | 0 | 0 | 41 | 16 | 0 | 7 |
| Cc1c(O)cccc1Nc1ccnc2ccc(C(F)(F)F)cc12.Cl [GW466413] | 93.4 | 0 | 0 | 8 | 0 | 0 | 0 | 0 | 0 | 0 | 0 | 0 | 0 | 0 | 6 | 0 | 21 | 4 | 0 | 0 |
| O=C1NC(=O)C(N2CCc3ccccc32)=C1c1ccccc1Cl [SB-373598] | 13 | 17 | 29 | 98.1 | 20 | 30 | 2 | 23 | 0 | 9 | 7 | 10 | 3 | 0 | 0 | 40 | 7 | 6 | 5 | 0 |
| Cc1cccc(-c2nc(Nc3ccncc3)c3ccccc3n2)n1 [GW855857] | 0 | 0 | 0 | 0 | 0 | 0 | 0 | 7 | 0 | 21 | 0 | 24 | 0 | 74 | 0 | 0 | 0 | 6 | 21 | 0 |
| Cc1cccc(-c2cc(Nc3ccncc3)c3ccccc3n2)n1 [GSK223675] | 0 | 11 | 0 | 0 | 0 | 36 | 0 | 14 | 15 | 0 | 13 | 0 | 11 | 5 | 100 | 0 | 11 | 27 | 15 | 0 |
| COc1ccc(CNC(=O)NC2CCN(c3ccnc(Nc4cc(OC)c(OC)c(OC)c4)n3)C2)cc1 (stereo not drawn) [GSK1379748] | 3 | 8 | 0 | 0 | 0 | 20 | 0 | 0 | 63 | 63 | 0 | 7 | 0 | 0 | 87 | 0 | 0 | 0 | 0 | 0 |
| Nc1nc(-c2nccs2)c(-c2ccnc3ccccc23)s1 [GW693542] | 23 | 0 | 10 | 0 | 9 | 31 | 0 | 0 | 18 | 7 | 16 | 6 | 17 | 0 | 10 | 0 | 20 | 22 | 1 | 0 |
| COc1ccccc1-c1ccc2c(NC(=O)C3CC3)n[nH]c2n1 [SB-711239] | 16 | 0 | 0 | 64 | 0 | 24 | 1 | 0 | 15 | 9 | 7 | 0 | 25 | 0 | 0 | 13 | 0 | 9 | 0 | 0 |
| Cc1ccc(C(=O)Nc2ccc(Nc3ccnc4cc(-c5ccccn5)ccc34)cc2O)cc1.Cl [GW440146] | 23 | 0 | 18 | 0 | 0 | 16 | 0 | 1 | 28 | 3 | 9 | 0 | 16 | 0 | 5 | 0 | 5 | 15 | 0 | 17 |
